{
  "source": "PubChem BioAssay (NCI)",
  "note": "The panel holds about 83,000 compounds, 20% with a hit somewhere; the sample as a whole holds those more often.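 The endpoint reported here, percent growth, reads 100 for growth as untreated, 0 for no net growth and -100 for all cells dead.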 The source made the active and inactive calls. Rule for the calls: active = growth percent below 10; inactive = the rest.",
  "data": [
    {"tested_on": "MDA-MB-468 breast", "experiment": "NCI-60 one-dose screen, 48 h (100 = growth as untreated, 0 = no growth, -100 = all killed)", "details": "10 µM unless noted", "values": [
      {"smiles": "Cc1ccc(Cc2cnc(NC(=O)CN3C(=O)/C(=C\\c4ccccc4)SC3=S)s2)cc1", "growth": "105% (inactive)"},
      {"smiles": "Cc1nc(Nc2ccc(F)c(Cl)c2)sc1C(=O)O", "growth": "-1.67% (active)"},
      {"smiles": "CN(C)c1ncc(C#Cc2c(F)cccc2F)c2ccccc12", "growth": "-7.26% (active)"},
      {"smiles": "CCN1CCC2(CC1)OC(c1ccccc1)C(c1ccccc1)O2", "note": "(centres undefined)", "growth": "102% (inactive)"}
    ]}
  ]
}
